Source: the supplement of paper PMC3616981
± gives the standard deviation of the averaged measurements.

Compound: CC(C)c1cccc(C(C)C)c1N1C(=O)c2ccc(O)cc2C1=O
Assay: BioMAP readout fold decrease vs vehicle (vehicle/treated); higher = stronger decrease of the readout vs vehicle (values <1 mean increase)
Method: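 BioSeek BioMAP human primary cell (co-)culture systems (3C, 4H, LPS, SAg, BE3C, CASM3C, hDFCGF, KF3CT) treated with 5HPP-33 at 1.48, 4.44, 13.3 and 40 µM. Read-outs are protein levels by ELISA, proliferation and SRB total protein. Duplicate rows per assay are averaged as replicates. Tested in ToxCast Phase II for this study; exposure time not stated.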
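Note: Co-cultures of keratinocytes, bronchial epithelial and smooth muscle cells, fibroblasts, HUVECs and PBMCs under stimuli like LPS, TNF-α, IFN-γ, IL-1β, TGF-β or EGF, SRB reflecting cytotoxicity.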

Target | BioMAP readout fold decrease (1.48 µM) | BioMAP readout fold decrease (4.44 µM) | BioMAP readout fold decrease (13.3 µM) | BioMAP readout fold decrease (40 µM)
3C_MCP1 | 1.04 ± 0.015 | 0.986 ± 0.0064 | 0.8619 ± 0.0073 | 0.919 ± 0.018
LPS_IL8 | 1.07 ± 0.0052 | 0.942 ± 0.0096 | 0.805 ± 0.015 | 1.02 ± 0.053
BE3C_SRB | 0.9933 ± 0.0058 | 0.9934 ± 0.0085 | 1.0272 ± 0.001 | 1.1579 ± 0.0011
CASM3C_Thrombomodulin | 0.989 ± 0.031 | 0.942 ± 0.049 | 0.956 ± 0.031 | 1.23 ± 0.078
KF3CT_SRB | 1.012 ± 0.0046 | 1.011 ± 0.0045 | 1.0454 ± 0.00028 | 1.53 ± 0.21
BE3C_hLADR | 0.985 ± 0.037 | 1.17 ± 0.015 | 1.72 ± 0.043 | 2.97 ± 0.053
3C_SRB | 0.983 ± 0.018 | 1.13 ± 0.012 | 1.46 ± 0.018 | 2.09 ± 0.16
LPS_VCAM1 | 1.14 ± 0.055 | 1.55 ± 0.14 | 2.13 ± 0.16 | 3.55 ± 0.13
4H_Eotaxin3 | 0.9561 ± 0.0065 | 0.875 ± 0.022 | 1.02 ± 0.032 | 4.62 ± 0.098
CASM3C_IL8 | 1.02 ± 0.02 | 1.074 ± 0.0085 | 0.938 ± 0.016 | 0.872 ± 0.025
